Screens (PubChem BioAssay)
Compounds with a hit are over-represented: about 9.4% of the library has one in this group of screens.
ELG1 DNA repair – inhibitors of ELG1-dependent DNA repair in HEK293T cells; HEK293T ELG1-luciferase reporter, luminescence, 16 h; DNA damage induced by 5-fluorouridine; Potency, µM (highest dose often 46.1 µM), inactives show top-dose activity change, negative = inhibition, usual class: inhibitors; 330,000 tested, 2.3% active; note: % is set by controls: 0 for no effect and ±100 for the full control effect; nearly all actives have a fitted effect of over 55% in size
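In this reporter screen, reduction of luminescence relative to DMSO vehicle indicated activity. Compounds and 5-fluorouridine were added together to 2,000 cells per well, incubated for 16 hr at 37 °C, then developed with ONE-Glo.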
NPC1 promoter act – activators of NPC1 promoter | AID 485313 | Potency, µM (highest dose often 9.22 µM), without a hit: at the top dose activation, actives largely listed as activators | Huh7 NPC1 promoter luciferase reporter, 24 h | 320,000 tested, 2.4% active; note: % of control where 0% means no effect; nearly all actives have a fitted effect of over 60% in size
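Huh7 reporter cells (NPC1 promoter driving luciferase) are dosed with compound for 24 h at 37 °C, 5% CO2; luciferase detection reagent is then added and luminescence measured after 10 min at ambient temperature.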
FLuc modulator – counter-screen for miR-21 project: firefly luciferase inhibitors or activators | P08659 | purified FLuc, Km substrates, luminescence inhibition | Potency, µM (highest dose often 57.5 µM), for inactives: at the highest dose activity change, negative = inhibition, hits mostly inhibitors | 360,000 tested, 6.9% active | AID 588342;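 note: plate controls were vehicle for no effect and reference inhibitor for full effect; nearly all actives have a fitted effect of over 55% in size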
Target sequence (P08659 whole entry, looked up): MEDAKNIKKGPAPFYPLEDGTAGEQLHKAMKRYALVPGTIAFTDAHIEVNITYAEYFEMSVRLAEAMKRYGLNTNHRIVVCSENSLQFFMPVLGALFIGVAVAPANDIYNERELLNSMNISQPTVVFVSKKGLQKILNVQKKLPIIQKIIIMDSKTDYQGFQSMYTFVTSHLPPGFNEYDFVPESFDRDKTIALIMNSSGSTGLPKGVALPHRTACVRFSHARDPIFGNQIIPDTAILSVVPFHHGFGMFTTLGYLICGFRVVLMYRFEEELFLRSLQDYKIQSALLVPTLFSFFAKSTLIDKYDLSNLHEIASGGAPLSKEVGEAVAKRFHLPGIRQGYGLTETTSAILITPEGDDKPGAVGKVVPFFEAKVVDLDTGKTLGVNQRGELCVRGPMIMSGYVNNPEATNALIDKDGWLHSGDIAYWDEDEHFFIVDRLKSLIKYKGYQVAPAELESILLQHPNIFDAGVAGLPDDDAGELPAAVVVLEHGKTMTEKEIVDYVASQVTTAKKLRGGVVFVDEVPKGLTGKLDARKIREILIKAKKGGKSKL
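Purified P. pyralis luciferase (10nM final) with 10uM D-luciferin and 10uM ATP (Km levels) in 50mM Tris acetate pH 7.5, 10mM Mg acetate, 0.01% Tween-20, 0.05% BSA; qHTS 6-point titration, ~60 µM downward; luminescence read.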
SMN2 splice enh – enhancers of SMN2 splice variant expression; HEK293 SMN2-luciferase splicing reporter, luminescence, 30-36 h; 210,000 tested, 2.8% active; Potency, µM (doses to about 46.1 µM), without a hit: top-dose activity change, positive = activation, most hits filed as activators; AID 1458; note: % of control where 0% means no effect; nearly all actives have a fitted effect of over 55% in size
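HEK293 cells carry an SMN2 minigene-luciferase reporter in which exon 7 inclusion puts luciferase in frame. Cells were seeded at 2000 cells/well, attached for 10-12 hours, then exposed to compounds for 30-36 hours at 37C before ONE-Glo luminescence.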
Rab9 prom act – activators of Rab9 promoter | Potency, µM (series often up to 9.22 µM), for the others: top-dose activation, negative = inhibition, actives largely listed as activators | Huh7 Rab9 promoter-luciferase reporter, luminescence, 24 h | AID 485297 | 320,000 tested, 2.8% active; note: % of control where 0% means no effect; nearly all actives have a fitted effect of over 60% in size
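Huh7 reporter line, Rab9 promoter upstream of luciferase. Compound exposure 24 h at 37 °C in reduced-serum medium with 10% FBS. Read-out: luminescence.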
ELG1 genotox – inducers of genotoxicity in HEK293T ELG1-luciferase cells | 330,000 tested, 1.3% active | Potency, µM (series often up to 46 µM), inactives show at the top dose activity change, positive = activation, usual class: activators | AID 504466 | HEK293T ELG1-luciferase reporter, luminescence, 16 h; note: % of control where 0% means no effect; nearly all actives have a fitted effect of over 60% in size
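Quantitative HTS format in 1536-well plates. HEK293T ELG1-luciferase reporter cells receive test compound and are incubated 16 hr at 37 °C, 5% CO2; ONE-Glo added, 30 min room temperature, then luminescence read.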
Starred values were filed as active, the others as inactive; ? = inconclusive; . = not tested or not shown; [ ] = dose if it differs, or a comment. Calls come from the whole dose curve; as a rule, active = well fitted curve in the direction sought with a large enough effect; inconclusive = small, poorly fitted or top-dose-only effect, or another doubt; inactive = no such curve, though single readings can be large; an effect the other way counts as inactive or inconclusive. Potency is the fitted concentration of half-maximal effect.

SMILES	ELG1 DNA repair	NPC1 promoter act	FLuc modulator	SMN2 splice enh	Rab9 prom act	ELG1 genotox
COc1ccccc1C1=NOC(CN2C(=O)c3ccccc3S2(=O)=O)C1 (stereo not drawn)	?	2.82µM*	8.49µM*	.	3.98µM*	?
Cc1ccc(S(=O)(=O)c2nc(-c3ccccc3F)oc2N2CCCCC2)cc1	.	.	-10.6%	-10.5%	.	.
COc1cccc(-c2nc(SC(C(C)=O)C(=O)N(C)C)c3c(=O)n(C)c(=O)n(C)c3n2)c1 (stereo not drawn)	.	.	0.0%	.	.	.
O=C(COC(=O)c1c2c(nc3ccccc13)CCN(Cc1ccccc1)C2)Nc1c(F)cccc1F	5.8µM*	-3.8%	?	-23.1%	-6.6%	-7.4%
O[C@@H]([C@H](O)[C@@H](O)CBr)[C@@H](O)CBr	.	.	.	-0.2%	.	.
CC(C)C(=O)Nc1cccc(NC(=O)c2cccc(F)c2)c1	-16.5%	1.2%	0.6%	3.4%	4.9%	-4.6%
C/C(=N\Nc1ccc(C(=O)O)cc1)c1ccc(S(=O)(=O)NCc2ccco2)cc1	?	18.8%	16.9µM*	.	?	10.2%
CCOC(=O)[C@]1(CC(=O)O)CCCC1=O	.	.	.	0.9%[9.22 µM]	.	.
C(=N/Nc1nc(-c2ccccc2)cc(-c2ccccc2)n1)/c1cccnc1	?	17.6%	2.69µM*	2.51µM*	25.5%	0.7%
Cc1cc(N)n(-c2ccc(C)c(C)c2)n1	?	21.7%	?	.	28.5%	?
Cn1cc(/C=N/NC(=O)c2cc3cc(Br)ccc3o2)c2ccccc21	-8.7%	9.4%	8.49µM*	.	5.2%	-0.8%
COc1ccc(/C=N/Nc2ncnc3sc4c(c23)CCCC4)cc1OC	-26.1%	11.3%	2.69µM*	21.0%	7.8%	0.1%
CCc1ccc(NC(=O)CSc2ccc(-c3ccco3)nn2)cc1	?	-2.7%	?	-27.4%	-0.2%	-2.5%
COc1cccc(/C=N/Nc2ncnc3c2[nH]c2ccc(C)cc23)c1OC	20.2%	16.6%	1.51µM*	.	23.7%	7.6%
Cn1ccc2cc3c(cc21)CCN3C(=O)Nc1cccnc1	?	3.66µM*	6.01µM*	?	3.16µM*	?
Cc1cc(C(=O)Nc2ccc3c(c2)OCCO3)c(C)o1	?	?	7.57µM*	11.2µM*	3.16µM*	4.61µM*
O=C(CC(=O)c1ccccc1)Nc1cccnc1Cl	?	?	12µM*	12.6µM*	?	?
CSc1cccc(NC(=O)CN2CCN(Cc3ccccc3C)S2(=O)=O)c1	.	.	-12.0%	.	.	.
CC1=NOC(=O)/C1=C\c1ccc(-c2ccccc2Br)o1	?	-10.4%	10.7µM*	-19.0%	-13.2%	-14.6%
O=C(O)c1cccc(NC(=S)NC(=O)c2ccc(-c3ccccc3)cc2)c1	?	0.355µM*	1.07µM*	3.16µM*	?	?
CCOC(=O)c1cnn(-c2cc(Oc3ccccc3)ncn2)c1N	12.9%	25.3%	-11.5%	-13.6%	21.9%	5.6%
O=C(Nc1cccnc1)c1cc(-c2ccc(F)cc2)on1	8.7%	-2.6%	2.39µM*	2.0%	-4.3%	9.7%
COc1ccc(Cn2ccc3nc(C)c(C(=O)N4CCN(c5ccccc5F)CC4)cc3c2=O)cc1	.	.	-8.2%	.	.	.
O=c1[nH]n2c(=O)c3c([nH]c2c1N=Nc1cccc(C(F)(F)F)c1)CCCC3	-20.3%	-0.3%	0.2%	2.7%	1.8%	-1.8%
O=C(N/N=C/c1cccnc1)c1ccc(NC(=O)c2cccc(Cl)c2)cc1	-10.1%	3.8%	1.5%	.	11.7%	-6.2%
SMILES	ELG1 DNA repair	NPC1 promoter act	FLuc modulator	SMN2 splice enh	Rab9 prom act	ELG1 genotox
Nc1c(C(=O)Nc2ccccc2)sc2nc(-c3cccnc3)ccc12	?	?	?	.	23.2%	3.0%
O=C(C1CC(c2ccccc2O)=NO1)N1CCCCC1 (stereo not drawn)	?	?	15.1µM*	0.159µM*	4.47µM*	13µM*
Cc1ccc(-c2n[nH]c3c2C(c2cccc(O)c2)N(c2ccc(C(=O)O)cc2)C3=O)cc1 (stereo not drawn)	2.5%	-2.5%	8.49µM*	3.8%	-2.4%	0.9%
O=C(CCN1C(=O)c2ccccc2C1=O)NCCC1=CCCCC1	?	?	21.3µM*	13.9%	2.51µM*	29.9%
COc1cccc(-c2nnc(SCC(=O)N3CCOCC3)o2)c1	?	?	?	21.3%	3.98µM*	10.3%
Cc1ccc(-n2nc(C(=O)N3CCC(C)CC3)c(=O)n(C)c2=O)cc1	.	.	-0.8%	.	.	.
CCOC(=O)N1CCN(C(=O)CN(c2cccc(Cl)c2)S(=O)(=O)c2ccccc2)CC1	.	.	-4.2%	3.6%	.	.
O=S(=O)(c1ccc(Cl)c(NC(=S)N/N=C/c2c(F)cccc2F)c1)N1CCOCC1	?	-3.9%	3.5%	.	-4.9%	2.1%
O=C(Nc1cccc(F)c1)Nc1ccc2c(c1)OCO2	?	2.24µM*	7.57µM*	.	2.82µM*	?
CCN(CC(=O)Nc1sc2c(c1C#N)CCC(C)C2)Cc1nc2ccccc2c(=O)[nH]1 (stereo not drawn)	13µM*	-1.6%	-10.5%	-5.2%	-1.6%	-15.4%
COc1cccc(COC(=O)c2ccc(-c3nnn(Cc4cccc(OC)c4)n3)cc2)c1	.	.	1.6%	8.3%	.	.
CCC(=O)Nc1cc(-c2nc3cc(C)cc(C)c3o2)ccc1C	.	.	1.69µM*	11.4%	.	.
CCN(Cc1ccccc1)C(=O)CN(c1ccc(OC)cc1)S(=O)(=O)c1c(C)nn(C)c1C	.	.	1.3%	2.5%	.	.
CCOC(=O)C1CCN(C(=O)c2cc3cc4ccc(C)cc4nc3o2)CC1	?	0.891µM*	?	.	0.447µM*	?
Cc1nc2ccccc2c2c1C(=O)N(c1cccc(C(=O)O)c1)C2=O	-0.5%	1.1%	-17.7%	16.9%	-3.5%	4.2%
COc1ccc2sc(NC(C)=O)nc2c1	?	2.51µM*	16.9µM*	17.8µM*	?	9.2µM*
COc1ccc(-n2c(C)cc(C(=O)COC(=O)c3ccc(O)cc3O)c2C)cc1	?	-4.3%	?	.	-16.4%	-3.5%
Cc1cc(C)c(NC(=O)Cn2c(=O)n(CCCCC(=O)NCc3ccccc3Cl)c(=O)c3ccccc32)c(C)c1	.	.	-5.0%	-4.1%	.	.
Cc1cc(/C=C2/NC(=O)N(c3ccccc3)C2=O)c(C)n1-c1cccnc1	?	2.24µM*	3.38µM*	7.94µM*	1.58µM*	?
CCC/C=N/Nc1nnc(Cc2ccc(OC)c(OC)c2)c(=O)[nH]1	1.6%	0.0%	-2.5%	.	1.0%	-1.5%
Cn1cc([N+](=O)[O-])c(C(=O)Nc2ccc(C3CCCCC3)cc2)n1	?	13.8%	10.7µM*	.	?	13.7%
COc1ccc(CNC(=O)CN2C(=O)CSc3ccc(S(=O)(=O)N4CCCC4)cc32)cc1	.	.	1.4%	.	.	.
CCCN1CCN(CC2=C(C(=O)OCC)C(c3ccc(OC(C)C)cc3)NC(=O)N2)CC1 (stereo not drawn)	.	.	-8.0%	-0.1%	.	.
O=C(N/N=C/c1ccc([N+](=O)[O-])o1)c1ccc(NS(=O)(=O)c2cccs2)cc1	20.6µM*	-1.8%	?	.	1.6%	-11.1%
Cc1ccc(NC(=O)/C(Cl)=C/c2ccccc2)cc1C	?	1.78µM*	0.757µM*	?	2.51µM*	?
